Source: PubChem BioAssay (National Center for Advancing Translational Sciences (NCATS))
The sample as a whole holds a higher share of hits than the screen did.
KDM5B inh: blocks human KDM5B histone demethylase activity | 220,000 compounds, 2.6% hits | KDM5B demethylase, FDH-coupled NADH fluorescence (FDH is formaldehyde dehydrogenase) | Potency, µM (highest dose often 57.7 µM), usual class: inhibitors; active = well fitted inhibition curve with a large enough effect; note: 0% is about no effect; nearly all actives have a fitted effect of over 70% in size
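Inhibition is measured as reduced NADH fluorescence generation from FDH coupling to formaldehyde release. Truncated KDM5BΔAP at 200 nM final acts on H3K4me3 peptide (12.5 µM in substrate mix) in pH 7.5 HEPES buffer with Tween-20, 30 min, room temperature.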
Numbers without * were called inactive; i = inactive. Potency is the fitted concentration of half-maximal effect.

SMILES	KDM5B inh
O=C(CSc1nnc2ccccn12)c1ccc(Cl)cc1Cl	i
COCC(=O)Nc1ccc(-c2c(C(C)C)nn(-c3cccc(F)c3)c2OC(C)=O)cc1	i
O=C(Nc1cccc(F)c1)c1ccc(Cn2ccn3nc4c(c3c2=O)CCCC4)cc1	25µM*
CC(C)n1nc(C(=O)OCC(=O)Nc2ccccc2Cl)c2ccccc2c1=O	i
O=C(NCC1Cn2cccc2C(=O)N1Cc1ccccc1)c1ccccn1 (centres undefined)	i
COc1ccc(-c2cc(C(=O)NCc3cnn(C)c3)c3c(c2)N(C)CCO3)cc1	35µM*
Cn1ncc(N2CCC(NC(=O)C3CCC3)CC2)cc1=O	i
O=C(Cc1cccc(C(F)(F)F)c1)N1CCN(c2nnc3ccc(Cl)cn23)CC1	25µM*
N#C/C(=C/c1ccccc1OCc1ccccc1C#N)c1ccc(Cl)cc1	i
COc1ccc(NC(=O)CSc2nnc(Cc3cccs3)n2Cc2ccco2)cc1	i
Cc1nc2cc(C(=O)Nc3cccc(N4CCCC4=O)c3)ccc2n1-c1ccccc1	i
Nc1cc(N)nc(SCC(=O)Nc2cc(F)ccc2F)n1	i
O=C(NCC1CC1)c1ccc(Cn2ccn3nc4c(c3c2=O)CCCC4)cc1	i
CN(Cc1cccnc1)c1ccc(-c2nc(COc3ccccc3)no2)cn1	35µM*
CN1[C@@H](CCC(=O)NCc2cccs2)CNC(=O)[C@@H]2[C@H]1CCN2Cc1cccc(Cl)c1	i
Cc1nnc2n1CCC(NC(=O)NCc1ccco1)CC2 (centres undefined)	i
NC(=O)C(NC(=O)c1cc(-c2ccccc2)n[nH]1)c1ccccc1 (centres undefined)	i
COc1cccc(OCc2nc3ccc(OC)cc3[nH]2)c1	i
N[C@@H](CO)c1nc(C2CCOCC2)nn1-c1ccccc1F	25µM*
Cc1cc2c(-c3ccccc3F)nc(-c3c(C)noc3C)cc2[nH]1	35µM*
Cc1cc(C(=O)NC2CCS(=O)(=O)C2)c2ccc(F)cc2n1 (centres undefined)	i
COCCN(C)Cc1c(C(=O)N(C)Cc2ccccc2)nc2ccccn12	i
Cc1occc1-c1nnc(SC(C)C(=O)N2CCc3ccccc32)o1 (centres undefined)	i
COc1cc(-c2ccc(-c3nc(CC(C)C)no3)cn2)cc(OC)c1OC	i
COCCN1C(=O)c2ccccc2C(C(=O)NCCc2ccc(Cl)cc2)C12CCCC2 (centres undefined)	i
SMILES	KDM5B inh
CN1CCC(Oc2ncccc2C(=O)N(C)C)C1 (centres undefined)	i
COc1cccc(CCC(=O)Nc2cccc(-c3nnc4n3CCCC4)c2)c1	i
CN(C)S(=O)(=O)c1cccc(C(=O)/C=C/c2cc(-c3cccs3)cs2)c1	i
CC(OC(=O)c1nn(C)c(=O)c2ccccc12)c1ccccc1 (centres undefined)	i
COc1ccc(CNC(=O)Cn2ccn3nc(-c4ccc5c(c4)OCO5)cc3c2=O)cc1	i
COc1ccccc1-c1ccc2ncc(Nc3ccccc3F)n2n1	i
CCOc1nccnc1NC1CCN(C(=O)c2ccc(C)s2)CC1	28µM*
CN1Cc2ccc(NCc3ccccc3)nc2C(C)(C(=O)Nc2ccccc2)C1 (centres undefined)	28µM*
CSCC(=O)N[C@H]1CCN2C(=O)c3cc(-c4ccccc4)ccc3NC(=O)[C@H]12	i
O=C1c2cccn2CC(CNS(=O)(=O)c2ccc(F)cc2)N1Cc1ccccc1 (centres undefined)	i
Cc1ccc(-c2cc(C34CC5CC(CC(C5)C3)C4)nc3sc4c(c23)CCC4)cc1	i
N#Cc1ccc(/C=C/C(=O)N(Cc2ccc(C(F)(F)F)cc2)C2CC2)cc1	i
O=C(NNC(=S)NC1CC2CCC1C2)C1CC1 (centres undefined)	i
O=C(C(=O)N1CCC(c2cc(Cc3ccccc3)[nH]n2)CC1)c1cccnc1	i
CCOC(=O)C1CCN(C(=O)CCC(=O)NCCC2=CCCCC2)CC1	i
Cc1ccccc1-c1nc(-c2c(C)noc2C)cc2cc(CO)oc12	i
O=C(O)Cn1ccc2cc(OCC3CCN(C(=O)Cc4ccccc4)CC3)cnc21	40µM*
O=C(Nc1ccc(Cl)nc1)c1cnn2ncccc12	40µM*
CS(=O)(=O)N1CCn2c(nnc2C2CCNCC2)C1	i
COc1ccc(C(=O)N2CCN(c3nc4nc(C)ccc4o3)CC2)cc1	i
Cc1c(-c2ccccc2F)[nH]c2ccc(CNC(=O)CCn3cnnc3)cc12	32µM*
Cc1cc(CN2CCc3nc(C(C)C)nc(-c4ccc(Cl)cc4)c3CC2)no1	i
O=C(NC1CCCN(c2cc(-c3ccc(Cl)cc3)[nH]n2)C1)c1cccs1 (centres undefined)	i
CCCc1noc(-c2cccn3c(CNC(=O)c4ccc(C)cc4)nnc23)n1	25µM*
OCC1(CC2CC2)CCCN(Cc2ccc(C(F)(F)F)nc2)C1 (centres undefined)	i
SMILES	KDM5B inh
COc1ccc(CN2CCC(N3CCN(c4ccccc4OC)CC3)CC2)cc1OC	i
Cc1nc(NCCCNC2CCCCC2)c2cnn(C)c2n1	i
O=C(NC1CC1)C1CCN(Cc2nnc(-c3ccccc3)o2)CC1	i
CN1CC(=O)N(C2CCNCC2)Cc2c1ncnc2N1CCCC1CO (centres undefined)	i
CCC(=O)NCCCNC(=O)c1cc(-c2ccccc2)nc2ccccc12	i
Cc1cn2nc(C(=O)NCCc3cccs3)cc2c(N2CCSCC2)n1	14µM*
CCc1nc(-c2c3n(c(=O)n(Cc4cccc(F)c4)c2=O)CCCC3)no1	i
